Bioassay records from PubChem.
Hits are enriched below; roughly 3.8% of the tested compounds scored in any of these assays.
HSF1 activator = increases HSF-1 driven luciferase reporter signal. NIH3T3-HGL HSF-1 luciferase reporter, MG132, 8 h; 100% = twice DMSO control signal. activation, % at 9 µM. 300,000 compounds, 1.7% hits;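 active means mean replicate activation of at least 50% with a set share of replicates each reaching 50%; inconclusive means only one of those two conditions met; inactive means mean below 50% and too few replicates reaching it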;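 further: 0% = median of the neutral control wells and 100% = twice that signal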
HSF1 inhib = HSF1 inhibition | NIH3T3-HGL HSE-luciferase, MG132-induced, luminescence 8 h; active compounds read low | AID 2098 | 300,000 compounds, 0.77% hits | activity change, negative = inhibition, % at 7.5 µM (by protocol);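 active means more than half of replicate wells show activity change below -50%, luminescence cut by over half; inconclusive means some wells, but at most half, below -50%; inactive means no replicate well below -50%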;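 further: luciferase reports HSF-1 transcriptional activity via heat shock element; 0% = median of DMSO wells and -100% = zero luminescence signal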
MITF act = increases MITF-driven TRPM1 promoter luciferase signal | SK-MEL-5 TRPM1-promoter luciferase, 24 h; % of positive control, neutral wells = 0 | activation, % at 12.5 µM | 300,000 compounds, 0.75% hits | AID 588334;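 active means mean activation of at least 80% with every replicate also reaching 80%; inconclusive means mean reaches 80% but some replicate falls short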;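 further: 0% = neutral control wells and 100% = parthenolide positive control wells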
Wnt bcat act = Wnt/beta-catenin pathway activation | Wnt/beta-catenin reporter cell assay, activator, plate reader | activation, % at 9.35 µM | 300,000 compounds, 1.2% hits; in the data active means activation above about 30%, passing the limit was not always enough; inconclusive means no clear call, values can overlap the other calls;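 further: 0% = neutral control wells and 100% = positive control wells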
esBAF inh = inhibitors of esBAF chromatin remodeling in mouse ES cells; 350,000 compounds, 2% hits; Bmi1-luciferase knock-in reporter, 24 h; 100% = twice the neutral-well signal; reporter increase, % at 12.5 µM; in the data active means activation above about 40%; inconclusive means no clear call, values can overlap the other calls;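 further: 0% = median of the plate's neutral control wells and 100% = double that signal; a rise in the Bmi1 reporter signal indicates esBAF inhibition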
* = called active by the depositor; ? = inconclusive; · = not tested or not shown.

SMILES	HSF1 activator	HSF1 inhib	MITF act	Wnt bcat act	esBAF inh
C[C@@H]1CN([C@H](C)CO)C(=O)c2cc(NC(=O)Nc3cccc4ccccc34)ccc2O[C@@H](C)CCCCO[C@@H]1CN(C)Cc1ccc2c(c1)OCO2	·	·	·	·	-3
Cc1ccc(NCc2ccco2)cc1C	·	·	35	18	·
C/C(N)=C(/C#N)C(=O)CSc1nnc(-c2ccc3c(c2)OCO3)o1	76*	50	-23	7	-38
Cc1ccc(Nc2nc(N)nc(CN3CCCCCC3)n2)c(C)c1	-13	-8	0	·	·
CCCCCN(C(=O)CCC(=O)OCC(=O)N(CC)c1ccccc1)c1c(N)n(CCCC)c(=O)[nH]c1=O	58*	25	-8	2	-4
CCOCC(=O)Nc1nc2ccc(C)cc2s1	37	25	74	·	·
CC(C)c1ccc2nc(NC(=O)C3CC3)sc2c1	-12	4	60	58*	57*
C[C@@H]1CCCCO[C@@H](CN(C)C(=O)C2CCCCC2)[C@@H](C)CN([C@@H](C)CO)C(=O)c2cc(NC(=O)CCCN(C)C)ccc2O1	·	·	·	·	5
CS(=O)(=O)c1cccc(C(=O)Nc2ccc(-c3nc4ccccc4[nH]3)cc2)c1	22	14	42	5	15
O=C(OCN1C(=O)c2ccccc2C1=O)c1ccccc1	75*	37	·	·	-1
CO[C@@H]1CN(C)C(=O)c2ccc(NS(=O)(=O)CC(F)(F)F)cc2OC[C@@H](C)N(C(=O)c2ccc3c(c2)OCO3)C[C@@H]1C	·	·	·	·	-1
O=C(NC(=S)Nc1nc2ccccc2s1)c1ccco1	7	29	0	53*	·
O=Cc1ccc(N2CCCC2)c([N+](=O)[O-])c1	19	3	-3	-1	-1
O=C(O)CN1C(=O)/C(=C\c2ccc(OC(=O)c3ccco3)cc2)SC1=S	16	1	-1	34*	·
O=C(O)c1ccc(C=NN2CCCCCC2)cc1	·	·	26	3	47*
N#C/C(=C/c1ccc(Sc2nc3ccccc3[nH]2)o1)c1cccc(Br)c1	9	15	-8	·	-22
C[C@H]1CN([C@@H](C)CO)C(=O)c2cc(C#CC3CCCC3)cnc2O[C@H]1CN(C)Cc1ccncc1	·	·	·	·	-6
CCOC(=O)C1(Cc2ccccc2Cl)CCN(C(=O)c2cnccn2)CC1	?	20	79	12	67*
CCCc1cn(CC[C@@H]2CC[C@@H](NS(=O)(=O)c3ccc(-c4ccccc4)cc3)[C@H](CO)O2)nn1	·	·	·	·	18
Cc1cc(C)n(CC(=O)N2CCCC(N3CCN(c4ccc(F)cc4)CC3)C2)n1 (stereo unspecified)	12	-5	8	2	-8
O=C(N/N=C/c1cc(Br)c(O)c(Br)c1O)c1ccc2c(c1)OCCO2	-1	-12	31	9	43*
COc1ccc(C(=O)Nc2ccc3ccccc3c2)c(OC)c1	37	5	17	28	-28
Oc1ccc(/C=N/Nc2nc(-c3cccnc3)nc3ccccc23)c(O)c1	19	3	16	1	58*
O=C(COC(=O)C1(c2ccc(F)cc2)CCCC1)N1CCc2ccccc21	36	14	-5	·	·
O=C(Cc1ccccc1)Nc1nnc(-c2ccco2)s1	·	·	60	·	48*
SMILES	HSF1 activator	HSF1 inhib	MITF act	Wnt bcat act	esBAF inh
O=C(Nc1ccc(F)cc1)c1cc(-c2ccccc2)no1	-18	-9	24	35*	·
CCC(C)Cn1cnc2c(SCc3ccccn3)nc(N)nc21 (stereo unspecified)	·	·	5	2	·
CCOC(=O)c1cnc(SCC(=O)c2ccccc2)nc1N	36	25	97*	·	16
Cc1ccc(S(=O)(=O)N2C[C@@H](O)COC[C@@H]3O[C@@H](CC(=O)NCCN4CCCCC4)CC[C@H]32)cc1	·	·	·	·	3
C[C@H](CO)N1C[C@H](C)[C@H](CN(C)C(=O)Nc2ccc3c(c2)OCO3)OCCCC[C@H](C)Oc2ccc(NC(=O)CCCCCC(=O)Nc3ccccc3N)cc2C1=O	·	·	·	·	9
COc1ccccc1NC(=O)N[C@H]1C=C[C@@H](CC(=O)N2CCC(Cc3ccccc3)CC2)O[C@@H]1CO	·	·	·	·	13
COCc1nnc(NC(=O)c2ccco2)s1	-4	1	·	·	45*
CCOc1cc(/C=C\[N+](=O)[O-])ccc1OCC(=O)Nc1ccccc1C	-63	-62*	-91	·	-5
C[C@@H]1CN([C@H](C)CO)C(=O)c2cccc(N(C)C)c2O[C@@H]1CN(C)C(=O)Nc1cccc2ccccc12	·	·	·	·	1
CN(C)c1ccc(CC(=O)c2nc3ccccc3s2)cc1	56*	28	14	0	·
CCc1ccc(OCC(=O)N2CCc3ccccc32)cc1	65*	24	61	28	47*
C[C@@H]1CN([C@@H](C)CO)C(=O)c2cccc(NS(=O)(=O)c3ccccc3)c2O[C@H]1CN(C)C(=O)NC1CCCCC1	·	·	·	·	1
CCOc1ccc(NC(=O)C(C)NS(=O)(=O)c2ccc(NC(C)=O)cc2)cc1 (stereo unspecified)	-74	-67*	0	-1	·
CSc1nnc(NC(=O)c2cc3ccccc3oc2=O)s1	11	0	·	-1	54*
Cc1ccc(CNC(=O)[C@H](C)N2C(=O)N3CCc4c([nH]c5ccccc45)[C@@]3(C)C2=O)cc1	97*	64	·	-4	24
CC1CCc2c(sc(NC(=O)CSc3nnc(-c4ccccc4)o3)c2C#N)C1 (stereo unspecified)	53*	25	11	·	·
COc1cccc(CC(=O)Nc2ccc3c(c2)OC2(CCCC2)O3)c1	·	·	19	3	42*
O=C1Nc2ccccc2S/C1=C/c1cccs1	28	19	·	34*	·
C[C@@H]1CCCCO[C@H](CN(C)C(=O)CCCN(C)C)[C@H](C)CN([C@H](C)CO)C(=O)c2cc(NC(=O)Nc3cccc4ccccc34)ccc2O1	·	·	·	·	-1
O=C(Nc1cc([N+](=O)[O-])ccc1O)c1cccc([N+](=O)[O-])c1	4	5	31	6	25
CCCCOc1ccc(N2C(=O)CC(N(O)c3ccccc3)C2=O)cc1 (stereo unspecified)	107*	55	·	2	0
Cc1nn(-c2ccccc2)c(C)c1C(=O)Oc1ccccc1	30	2	?	14	62*
COc1cccc(-c2noc(-c3ccc4c(c3)OCO4)n2)c1	26	4	28	42*	·
O=C(c1ccccc1)c1ccccc1	·	·	16	-2	0
C[C@@H]1CN([C@@H](C)CO)C(=O)Cc2cc(NC(=O)CCN3CCOCC3)ccc2O[C@@H]1CN(C)Cc1ccccc1	·	·	·	·	8
N/C(=N\OC(=O)/C=C/c1ccccc1)c1ccncc1	47	28	50	11	45*
O=C(Nc1ncccc1Cl)c1cc2ccccc2o1	?	29	51	46*	?
